Bioassay records (PubChem BioAssay)
Most compounds without a hit are left out; they make up all but 3.7% or so of the library.
DRV1 agonist: GPR32 (DRV1) agonism, beta-arrestin recruitment; O75388; CHO-K1 GPR32 beta-arrestin PathHunter luminescence, 90 min; zero percent set by DMSO-only wells; activation, % at 76.9 µM; 48,000 tested, 2.5% active; AID 1346428;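 active = activation of at least 60% and not above a set upper limit, about 1 call in 100 departs from these limits; inconclusive = activation of 40% to 60%, or above that upper limit; inactive = activation under 40%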; note: 0% is about no effect
Target sequence (O75388 whole entry, looked up): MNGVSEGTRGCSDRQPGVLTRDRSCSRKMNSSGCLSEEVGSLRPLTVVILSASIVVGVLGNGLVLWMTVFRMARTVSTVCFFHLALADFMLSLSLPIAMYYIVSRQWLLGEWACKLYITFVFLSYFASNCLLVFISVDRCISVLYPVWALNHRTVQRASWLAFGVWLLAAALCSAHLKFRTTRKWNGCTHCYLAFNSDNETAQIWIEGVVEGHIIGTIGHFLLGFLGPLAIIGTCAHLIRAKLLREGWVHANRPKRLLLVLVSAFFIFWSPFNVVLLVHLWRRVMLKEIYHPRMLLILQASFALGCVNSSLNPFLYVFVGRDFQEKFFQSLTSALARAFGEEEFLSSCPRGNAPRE
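Using DMSO wells as EC0, agonist-induced signal was taken as chemiluminescence from beta-Gal reconstituted upon beta-arrestin recruitment to GPR32 in CHO-K1 cells after 90 min compound treatment.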
HTT promoter inh: inhibitors of huntingtin promoter activity; HEK293 HTT promoter firefly luciferase reporter, 24 h; Potency, µM (titrated, usually from 57.5 µM), for inactives: at the highest dose activity change, negative = inhibition, actives largely listed as inhibitors; 48,000 tested, 0.93% active; AID 1508623; note: potency is the fitted concentration of half-maximal effect; nearly all actives have a fitted effect of over 50% in size
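HEK293 cells carrying firefly luciferase reporters were seeded at 2,500 per well in Opti-MEM and cultured for 24 h. They were then treated with compounds at up to 57.5 uM final for 24 h at 37 degrees C before Dual-Glo luminescence readout.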
HTT-AS act: HTT-AS promoter activation | 48,000 tested, 0.24% active | Potency, µM (top dose mostly 57.5 µM), for the others: at the highest dose activity change, positive = activation, actives largely listed as activators | HEK293 HTT-AS promoter firefly luciferase reporter, 24 h; response scale: percent change from vehicle, -100% = no light; note: potency is the fitted concentration of half-maximal effect; nearly all actives have a fitted effect of over 55% in size
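HEK293 Fluc reporter, 2,500 cells/well, 24 h pre-culture; cpds up to 57.5 uM final, 24 h 37 degrees C; Dual-Glo, 10 min RT; normalized vehicle = 0%, zero RLU = -100%.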
* = called active by the depositor; ? = inconclusive; nt = no result given; ! = a repeat was not active; [ ] = remark or other dose. Unless noted, calls come from the whole dose curve; as a rule, active = well fitted curve in the direction sought with a large enough effect; inconclusive = small, poorly fitted or top-dose-only effect, or another doubt; inactive = no such curve, though single readings can be large; an effect the other way counts as inactive or inconclusive.

SMILES	DRV1 agonist	HTT promoter inh	HTT-AS act
CNC(=O)COc1ccc(NC(=O)c2ccc(-c3nn(C)c(=O)c4ccccc34)cc2)cc1	25.4	-11.1%	-12.6%
Cc1ccccc1-c1noc(CSc2nc3ccccc3[nH]2)n1	31.4	?	-29.4%
CCN1CCN(C(=O)N[C@H](C(=O)N[C@@H]2C(=O)N3C(C(=O)O)=C(CSc4nnnn4C)CS[C@@H]23)c2ccc(O)cc2)C(=O)C1=O	nt	1.2%[19.1 µM]	2.4%[19.1 µM]
Cc1cccc(N(CC(=O)NCCSc2ccc(Cl)cc2)S(C)(=O)=O)c1C	103.4*	?	-40.9%
COc1ccc(NC(=O)C(=O)NCC(c2cccnc2)N2CCc3ccccc3C2)cc1 (configuration not stated)	-7.6	?	-26.5%
CCOC(=O)[C@H](CCc1ccccc1)N[C@@H](C)C(=O)N1CCCC1C(=O)O (some centres not stated)	nt	8.4%	-8.1%
CCOC(=O)c1cccc(NC(=O)CSc2cc(=O)n(C)c3ccccc23)c1	-6.2	-24.4%	-34.2%
CCCCC(=O)O[C@]1(C(=O)CO)[C@@H](C)C[C@H]2[C@@H]3CCC4=CC(=O)C=C[C@]4(C)[C@@]3(F)[C@@H](O)C[C@@]21C	15.3	-2.8%	-7.8%
CN1CCC(CNc2ccc3ncc(-c4cccc(OC(F)(F)F)c4)n3n2)CC1	nt	?	-29.6%
Cc1cc(C(=O)C(=O)Nc2nnc(C(C)C)s2)c(C)n1-c1ccccc1	30.4	6.31µM*	-86.1%
COc1cc(NS(=O)(=O)c2ccc(N)cc2)nc(C)n1	9.2	4.5%	0.8%
Cc1ccc(S(=O)(=O)NCC(Nc2cccc(Cl)c2)c2ccccc2)cc1 (configuration not stated)	?	25.1µM*	-56.4%
Cc1nc2c(c(C)nn2C(C)(C)C)c(C)c1CCC(=O)Nc1ccc(F)cc1	74.1*	-19.3%	-19.5%
COc1nc(C)cnc1NS(=O)(=O)c1cccnc1-c1ccc(-c2nnco2)cc1	nt	8.7%	5.1%
Cc1nc(NC(=O)N2CCC[C@@H]2C(N)=O)sc1-c1ccnc(C(C)(C)C(F)(F)F)c1	nt	-22.3%	-7.2%
CO[C@H]1C[C@@H]2CC[C@@H](C)[C@@](O)(O2)C(=O)C(=O)N2CCCC[C@@H]2C(=O)O[C@H]([C@H](C)C[C@@H]2CC[C@H](OP(C)(C)=O)[C@H](OC)C2)CC(=O)[C@H](C)C=C(C)[C@@H](O)[C@@H](OC)C(=O)[C@H](C)C[C@H](C)C=CC=CC=C1C	nt	-13.6%	-11.9%
COc1cccc2c(NCc3ccccc3)nc(-n3c(N)nc4ccccc43)nc12	nt	-2.4%	-4.3%
O=C(Nc1ccc(Br)cc1F)c1ccc2nc(CCc3ccccc3)oc2c1	11.2	28.0%	?
CC(=O)N1CCCc2cc(S(=O)(=O)N3CCC(C(=O)Nc4c(C)cccc4C)CC3)ccc21	-2.8	20µM*	-47.0%
CCOC(=O)c1ccccc1NC(=O)CSc1ncc(CO)n1Cc1ccc(C)cc1	73.8*	nt	nt
O=C(Nc1cc(Cl)cc2c1[nH]c1cnccc12)c1cccnc1	nt	0.6%	-41.1%
COc1ccc(NC(=O)c2c(NC(=O)c3ccncc3)sc3c2CCC(C(C)(C)C)C3)cc1 (configuration not stated)	65.7*	-29.4%	-41.4%
CCC(C(=O)Nc1ccc(C(C)=O)cc1)n1c(C)c2cnn(-c3ccccc3)c(=O)c2c1C (configuration not stated)	0.0	-11.7%	-15.8%
CC(C)OCCCn1c(SCC(N)=O)nc2c(sc3ccccc32)c1=O	115.0*	-3.8%	-11.1%
COc1ccc(-c2cc(=O)c3c(O)cc(O[C@@H]4O[C@H](CO[C@@H]5O[C@@H](C)[C@H](O)[C@@H](O)[C@@H]5O)[C@@H](O)[C@H](O)[C@@H]4O)cc3o2)cc1O	nt	?	-50.9%
SMILES	DRV1 agonist	HTT promoter inh	HTT-AS act
Cc1cccc(NC(=O)COc2cccc3c(=O)n(C)ccc23)c1C	?	?	-32.5%
CCc1ccc(NC(=O)c2ccc(F)c(S(=O)(=O)N3CCC(C)CC3)c2)cc1	-11.3	4.47µM*	-35.9%
CCCCN(CC)C(=O)c1nn(C)c2c1CSc1ccccc1-2	-11.0	-15.5%	-4.3%
CCOC(=O)N1c2ccc(C(F)(F)F)cc2[C@@H](N(Cc2cc(C(F)(F)F)cc(C(F)(F)F)c2)C(=O)OC)C[C@H]1CC	nt	-31.2%	-11.7%
CCCOc1ccc(C(=O)Nc2cccc(-c3nc4ccccc4[nH]3)c2)cc1	82.5*	-0.1%	-9.8%
CCCCNc1nc2c(c(=O)n(C)c(=O)n2C)n1CC(O)COc1ccccc1C (configuration not stated)	66.6*	-30.0%	9.1%[11.5 µM]
Clc1cccc(-n2nnnc2NCc2ccccc2Oc2ccccn2)c1Cl	nt	-18.8%	-22.1%
Cc1ccc(Cl)cc1N1CCN(S(=O)(=O)c2ccc3c(c2)C(C(C)C)C(=O)N3)CC1 (configuration not stated)	?	?	-26.7%
Cc1ccc(C(=O)NCCc2csc(-c3cccc(F)c3)n2)cc1C	60.5*	-15.6%	-9.4%
Cc1cc(C)c(NC(=O)CSc2nccn2Cc2ccco2)c(C)c1	-12.2	43.9%	5.01µM*
Cc1c(Cn2c(C)nc3c(C(=O)O)cc(N4CCOCC4)cc32)cccc1C(F)(F)F	nt	-14.2%	-30.9%
O=c1[nH]nc(OCCCc2ccc(Cl)cc2)c(NCc2cccnc2)c1Br	nt	?	-30.9%
CCOC(=O)N1CCN(c2ncc3c(n2)CC(c2ccc(Cl)cc2)CC3=O)CC1 (configuration not stated)	11.1	-18.1%	-3.5%
Cc1ccc(Nc2c3c(nc4ccccc24)CCC3)cc1F	-24.4	?	-50.7%
Cc1ccccc1C(=O)N1CCC(c2nc3ccccc3s2)CC1	?	?	-19.0%
CCCOc1ccc(C(=O)N2CCC(c3nc4ccccc4s3)CC2)cc1	-0.3	-10.2%[11.5 µM]	-11.2%
CC(=O)Nc1ccc(S(=O)(=O)Nc2nc3n(n2)C(c2ccccc2)C=C(c2ccc(Cl)cc2)N3)cc1 (configuration not stated)	83.5*	1.0%	-4.1%
COc1cccc(C(=O)NCCc2csc3nc(-c4ccccc4F)nn23)c1OC	68.4*	-5.8%	2.0%
CCOc1ccccc1NC(=O)CSc1nnc(N)s1	-1.4	-12.4%[11.5 µM]	7.6%[11.5 µM]
CC(=O)c1c(C)oc2ccc(N(C(=O)Oc3ccccc3)S(=O)(=O)c3ccccc3)cc12	-27.5	-31.4%	-35.2%
COc1ccccc1Cc1nc2ccccc2nc1SCC(=O)N1CCC(C)CC1	64.4*	?	-42.4%
COc1ccc(N2CCN(S(=O)(=O)c3ccc(F)c(C(=O)Nc4ccccc4Cl)c3)CC2)cc1	90.7*	?	-38.4%
COc1ccccc1N(CC(=O)NCCSCc1cccc(Cl)c1)S(C)(=O)=O	87.7*	?	-25.9%
Cn1c(=O)[nH]c(=O)c2c1nc(NCCO)n2CC(O)COc1ccccc1 (configuration not stated)	26.8	nt	nt
Cc1ccc(SCc2nc(-c3ccc(C(=O)Nc4cc(C)ccc4C)cc3)oc2C)cc1	-17.6	?	-31.2%
